Test systems include PIP5K1A; PIP5K1C; PIP5K2B; PKMYT1; PKN1; PKN2; PLK1; PLK2; PLK3; PLK4; PRKCD; PRKCE; PRKCH; PRKCI; PRKCQ; PRKD1; PRKD2.
What all share (settings): concentration: 1 μM,replicates: in singlicate; n = 1
For the next assay, the system named is T1, PIP5K2C.
T1 construct: gene PIP4K2C

For the next assay, the system named is T2, PKAC-alpha.
T2 construct: gene PRKACA

The subject of the next assay is T3, PKAC-beta.
T3 construct: gene PRKACB

The structures appear in SMILES notation.
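Note: KINOMEscan kinase panel screen.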

With `Cc1ccc2c(-c3ccncc3)c(-c3ccc(F)cc3)nn2c1.Cl` [GW461484], the “%Inh” value in the assay on PIP5K1A is reported as 24%; in the assay with PIP5K1C, 24%; with PIP5K2B, 31%; in the assay with PIP5K2C, 10%; with PKAC-alpha, 18%; with PKAC-beta it was 22%. Also, the “%Inh” value in the assay with PKMYT1 is listed as 0%; in the assay with PKN1, 0%; with PKN2, 8%; in the assay on PLK1, 0%; in the assay on PLK2 it was 0%; in the assay on PLK3, 0%. The “%Inh” value with PLK4 turned out to be 0%; in the assay with PRKCD, 8%; in the assay with PRKCE, 8%; in the assay on PRKCH, 0%; in the assay with PRKCI it was 28%; with PRKCQ, 21%. The results for the “%Inh” value in the assay with PRKD1 and in the assay with PRKD2 were 34% and 55%, respectively.
In the case of `CN(C)CC(O)COc1ccc(Nc2nccc(-c3cnn4nc(N5CCOCC5)ccc34)n2)cc1` (centres unmarked) [GW767488], the “%Inh” value in the assay on PIP5K1A worked out at 37%; with PIP5K1C it was 24%; in the assay on PIP5K2B it was 77%; in the assay with PIP5K2C, 82%; with PKAC-alpha it was 0%; in the assay on PKAC-beta, 0%. Besides, the “%Inh” value with PKMYT1 turned out to be 9%; with PKN1, 13%; in the assay on PKN2, 38%; in the assay on PLK1, 37%; in the assay on PLK2 it was 28%; with PLK3, 35%. The “%Inh” value is 63% in the assay with PLK4; 14% with PRKCD; 0% in the assay with PRKCE; 0% in the assay on PRKCH; 36% in the assay on PRKCI; 21% in the assay on PRKCQ. Moreover, the figures for the “%Inh” value in the assay on PRKD1 and in the assay with PRKD2 were 93.7% and 98.2%, respectively.
On to `Cl.Cl.Nc1nc(-c2ccc3c(N)n[nH]c3c2)cc(N2CCCC(NC(=O)c3ccccc3)C2)n1` (centres unmarked) [GSK2286775], for which the “%Inh” value in the assay with PIP5K1A worked out at 56%; in the assay with PIP5K1C it was 55%; in the assay with PIP5K2B it was 38%; in the assay with PIP5K2C, 25%; in the assay on PKAC-alpha, 0%; with PKAC-beta, 0%. In addition, the “%Inh” value is reported as 5% in the assay with PKMYT1; 41% in the assay with PKN1; 0% in the assay with PKN2; 0% in the assay with PLK1; 0% with PLK2; 1% in the assay on PLK3. Moreover, the “%Inh” value in the assay with PLK4 was found to be 16%; with PRKCD, 0%; with PRKCE, 10%; in the assay with PRKCH it was 0%; in the assay on PRKCI it was 24%; in the assay on PRKCQ, 18%. For the same compound, the “%Inh” value in the assay on PRKD1 and in the assay with PRKD2 was 0% throughout.
As for `O=C(NCCCN1CCOC1=O)c1cnc(NCc2cc(Cl)ccc2Cl)nc1NC1CCCC1`, the “%Inh” value in the assay with PIP5K1A amounted to 0%; in the assay with PIP5K1C it was 39%; in the assay on PIP5K2B it was 0%; in the assay with PIP5K2C, 7%; in the assay with PKAC-alpha it was 4%; in the assay with PKAC-beta, 6%. Further, the “%Inh” value with PKMYT1 is recorded as 27%; in the assay with PKN1 it was 0%; with PKN2, 10%; with PLK1, 0%; with PLK2, 0%; in the assay with PLK3, 4%. Moreover, the “%Inh” value in the assay with PLK4 is on record as 17%; with PRKCD, 3%; in the assay with PRKCE it was 14%; in the assay with PRKCH it was 8%; in the assay with PRKCI, 23%; in the assay on PRKCQ, 0%. The “%Inh” value amounted to 23% in the assay on PRKD1 and 0% in the assay on PRKD2.
Consider `CNC(=O)c1ccccc1Sc1ccc2c(/C=C/c3ccccn3)n[nH]c2c1`, for which the “%Inh” value in the assay on PIP5K1A is recorded as 12%; in the assay on PIP5K1C, 0%; in the assay with PIP5K2B, 12%; in the assay with PIP5K2C, 0%; with PKAC-alpha, 0%; with PKAC-beta, 0%. The “%Inh” value in the assay on PKMYT1 worked out at 100%; with PKN1 it was 0%; in the assay on PKN2, 0%; in the assay with PLK1 it was 0%; in the assay with PLK2, 40%; in the assay with PLK3, 34%. The “%Inh” value with PLK4 was determined as 97.7%; in the assay with PRKCD, 4%; with PRKCE, 58%; with PRKCH, 0%; with PRKCI it was 9%; in the assay on PRKCQ, 3%. Also, the results for the “%Inh” value with PRKD1 and with PRKD2 were 0% and 8%, respectively.
On to `Cc1ccc(-n2nc(C(C)(C)C)cc2NC(=O)Nc2ccc(OCCN3CCOCC3)c3ccccc23)cc1` [GW839464], for which the “%Inh” value turned out to be 0% with PIP5K1A; 37% in the assay on PIP5K1C; 23% in the assay on PIP5K2B; 19% in the assay on PIP5K2C; 0% in the assay with PKAC-alpha; 34% with PKAC-beta. Moreover, the “%Inh” value is 21% in the assay on PKMYT1; 100% with PKN1; 0% with PKN2; 24% in the assay on PLK1; 0% with PLK2; 0% in the assay with PLK3. Besides, the “%Inh” value is recorded as 2% in the assay on PLK4; 21% in the assay on PRKCD; 15% with PRKCE; 0% in the assay with PRKCH; 20% in the assay on PRKCI; 0% in the assay on PRKCQ. In addition, the “%Inh” value with PRKD1 amounted to 0%; in the assay on PRKD2 it was 20%.
Consider `Cc1cc(C(=O)Nc2ccc(Oc3ccc4nc(NC(=O)C5CC5)cn4n3)cc2)nn1-c1ccccc1`, for which the “%Inh” value in the assay on PIP5K1A is 3%; in the assay with PIP5K1C, 27%; in the assay on PIP5K2B, 50%; in the assay on PIP5K2C, 22%; in the assay on PKAC-alpha, 0%; in the assay with PKAC-beta, 21%. Also, the “%Inh” value was 0% with PKMYT1; 0% in the assay with PKN1; 11% in the assay with PKN2; 0% in the assay with PLK1; 0% with PLK2; 0% in the assay on PLK3. In addition, the “%Inh” value with PLK4 came to 0%; in the assay on PRKCD, 9%; in the assay on PRKCE it was 0%; with PRKCH, 0%; with PRKCI, 44%; in the assay on PRKCQ it was 0%. For the same compound, the “%Inh” value with PRKD1 and in the assay with PRKD2 was 0% each time.
Take `Nc1nc(Nc2ccccc2)cc(-c2ccc3c(N)n[nH]c3c2)n1` [GSK2225749]: the “%Inh” value with PIP5K1A worked out at 46%; in the assay on PIP5K1C, 82%; in the assay with PIP5K2B, 38%; in the assay on PIP5K2C, 61%; with PKAC-alpha, 0%; in the assay with PKAC-beta, 0%. For the same compound, the “%Inh” value in the assay with PKMYT1 amounted to 0%; in the assay with PKN1, 50%; in the assay with PKN2, 0%; in the assay on PLK1 it was 0%; with PLK2, 0%; in the assay with PLK3, 0%. Also, the “%Inh” value in the assay with PLK4 amounted to 6%; in the assay with PRKCD, 8%; with PRKCE, 0%; in the assay on PRKCH it was 0%; with PRKCI, 20%; with PRKCQ it was 0%. Also, the “%Inh” value in the assay with PRKD1 and with PRKD2 was 0% in each case.
Turning to `CN(C)CCOc1ccc(-c2cc(-c3c[nH]nc3-c3ccccn3)ccn2)cc1` [GW835314], the “%Inh” value with PIP5K1A was 0%; in the assay on PIP5K1C it was 16%; in the assay with PIP5K2B, 26%; in the assay on PIP5K2C, 8%; in the assay on PKAC-alpha, 10%; with PKAC-beta, 0%. Further, the “%Inh” value came to 0% with PKMYT1; 100% with PKN1; 3% with PKN2; 42% in the assay on PLK1; 21% with PLK2; 0% in the assay with PLK3. Also, the “%Inh” value came out at 2% in the assay on PLK4; 23% in the assay with PRKCD; 11% in the assay with PRKCE; 8% in the assay on PRKCH; 14% with PRKCI; 100% in the assay with PRKCQ. Further, the “%Inh” value was 89% in the assay on PRKD1 and 96.1% in the assay on PRKD2.
In the case of `Cc1cc2cn[nH]c2cc1-c1cccc2c(N)c(C(N)=O)nnc12`, the “%Inh” value amounted to 16% in the assay with PIP5K1A; 0% with PIP5K1C; 0% in the assay with PIP5K2B; 10% with PIP5K2C; 1% with PKAC-alpha; 0% with PKAC-beta. For the same compound, the “%Inh” value in the assay on PKMYT1 is given as 0%; in the assay with PKN1, 0%; with PKN2, 0%; in the assay on PLK1, 15%; with PLK2, 5%; in the assay with PLK3, 0%. In addition, the “%Inh” value in the assay on PLK4 came to 51%; with PRKCD, 5%; with PRKCE, 4%; in the assay with PRKCH, 7%; in the assay with PRKCI it was 23%; in the assay with PRKCQ, 21%. In addition, the “%Inh” value came out at 86% in the assay with PRKD1 and 89% with PRKD2.
As for `CC(C)Nc1cc(-c2ccc3c(N)n[nH]c3c2)nc(N)n1` [GSK2221681], the “%Inh” value in the assay with PIP5K1A is listed as 56%; in the assay on PIP5K1C it was 28%; in the assay with PIP5K2B, 32%; in the assay on PIP5K2C it was 0%; in the assay with PKAC-alpha, 0%; in the assay with PKAC-beta it was 0%. Further, the “%Inh” value in the assay with PKMYT1 came out at 0%; in the assay on PKN1, 29%; in the assay with PKN2, 0%; with PLK1, 0%; in the assay with PLK2 it was 0%; in the assay with PLK3 it was 0%. In addition, the “%Inh” value in the assay with PLK4 is on record as 0%; with PRKCD, 0%; in the assay with PRKCE, 0%; in the assay with PRKCH, 0%; in the assay on PRKCI, 11%; in the assay on PRKCQ, 12%. Moreover, the “%Inh” value in the assay on PRKD1 and in the assay on PRKD2 was 0% throughout.
With `C[C@@H]1CCN(C(=O)CC#N)C[C@@H]1N(C)c1ncnc2[nH]ccc12`, the “%Inh” value with PIP5K1A, in the assay on PIP5K1C, with PIP5K2B, in the assay on PIP5K2C, in the assay on PKAC-alpha and in the assay with PKAC-beta was 0% throughout. In addition, the “%Inh” value in the assay with PKMYT1 is 20%; in the assay on PLK1, 0%; in the assay on PLK2, 0%; in the assay on PLK3 it was 0%; in the assay with PLK4 it was 0%; in the assay with PRKCD it was 18%. In addition, the “%Inh” value in the assay on PRKCE was found to be 45%; in the assay on PRKCH, 12%; with PRKCI, 5%; in the assay on PRKCQ, 0%; in the assay with PRKD1, 0%; in the assay with PRKD2, 0%.
In the case of `COc1ccc(C[C@@H](CN)NC(=O)c2cc(Br)c(-c3ccnc4[nH]ccc34)s2)cc1.Cl.Cl` [GSK1389063], the “%Inh” value in the assay on PIP5K1A was found to be 46%; in the assay on PIP5K1C, 30%; in the assay on PIP5K2B, 64%; with PIP5K2C it was 59%; in the assay on PKAC-alpha, 99.7%; with PKAC-beta, 99.7%. Further, the “%Inh” value is recorded as 0% with PKMYT1; 95.8% in the assay on PKN1; 90% in the assay on PKN2; 0% with PLK1; 27% with PLK2; 27% with PLK3. The “%Inh” value with PLK4 amounted to 34%; in the assay on PRKCD, 99.8%; in the assay with PRKCE it was 98.2%; with PRKCH, 99.4%; in the assay on PRKCI, 56%; with PRKCQ, 92.4%. Also, the “%Inh” value was determined as 83% in the assay with PRKD1 and 85% in the assay with PRKD2.
`Cl.Cl.NC[C@H](CC1CCCCC1)NC(=O)c1cc(Br)c(-c2ccnc3[nH]ccc23)s1` [GSK1581427]: the “%Inh” value with PIP5K1A came to 63%; in the assay with PIP5K1C it was 35%; with PIP5K2B it was 89%; in the assay with PIP5K2C, 36%; in the assay with PKAC-alpha, 99.5%; with PKAC-beta it was 99.6%. In addition, the “%Inh” value amounted to 0% in the assay with PKMYT1; 31% in the assay on PKN1; 82% in the assay with PKN2; 0% with PLK1; 0% with PLK2; 0% in the assay with PLK3. The “%Inh” value with PLK4 is 15%; in the assay on PRKCD it was 99.5%; with PRKCE it was 96.6%; in the assay with PRKCH it was 97.7%; with PRKCI, 0%; with PRKCQ it was 90.2%. In addition, the results for the “%Inh” value with PRKD1 and in the assay on PRKD2 were 64% and 67%, respectively.

Values taken from PMC5540273 (PLoS ONE, 2017).
